Data published in the supplement of paper PMC10338343.
± gives the standard deviation.

What follows are sequences tested on MILI (PIWIL2) piRISC loaded with L1MC piRNA (26 nt) (assay: pre-steady-state target cleavage rate (min^-1); guide: L1MC piRNA 5'p-UAACUAAAUACUAUGCAAGCUGUAGG; MIWI and MILI are mouse PIWI proteins and EfPiwi is from a freshwater sponge; tags in brackets are library labels; higher = faster piRNA-guided slicing of the target). Conditions: auxiliary factor: 500 nM mouse GTSF1.
How it was run: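 Active affinity-purified piRISC (1 nM) loaded with one synthetic guide was mixed with a transcribed, DNA-blocked target RNA library (0.1 nM), with or without 500 nM GTSF1 partner protein, in HEPES–potassium acetate buffer at 33 °C for 0–8 or 0–960 min. Uncleaved targets were sequenced, normalised to depth and to weakly complementary targets, and pooled across three trials, with k3 capped at 0.0001 min^-1. The pre-steady-state cleavage rate was determined with a burst-and-steady-state fit.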

Sequence | pre-steady-state target cleavage rate
UCCUGGAUGAGCUUGCUAUAGUAUUUAGUUA | 0.00431 ± 0.0032
UCCUGGAACAGGAUGCAUAGUAUUUUCAAA | 0.0202 ± 0.0076
UCCUGGAUGUGCUUGCAUAGUAUUUAUUUA | 0.0305 ± 0.011
UCCUGGAUCAGCUUGCAUAGUAUAUAGAUA | 0.0407 ± 0.013
UCCUGGAACAGCUUGCAAAGUAUUUACUUA | 0.122 ± 0.027
UCCUGGAUCAGCUUGCAUAUGUAUUUAGUUA | 0.00465 ± 0.0046
UCCUGGUACAGCUUGCAUAGUAAUUACUUA | 0.00729 ± 0.0052
UCCUGGAUCAGCUUGCAUAGUUUUUACAAA | 0.012 ± 0.0052
UCCUGCUACACCUUGCAUAGUAUUUACAAA | 0.144 ± 0.039
UCCUGGAACAGCUUCGAUAGUAUUUAGAAA | 0.0923 ± 0.021
UCCUGGAUGUGCUUGCCAUAGUAUUUAGUUA | 0.014 ± 0.0071
UCCUGGAACAGCUUCGUUAGUAUUUAGUAA | 0.115 ± 0.017
UCCUGGAUGUCGAUGCAAAGUAUUAAGUUA | 0.00433 ± 0.0038
UCCUGGAACAGCUUGCAUAGCUAUUUAGUUA | 0.00904 ± 0.0044
UCCUGCUACACGAUGCAUAGUAUUUACAAA | 0.0504 ± 0.02
UCCUGCUACAGCUUGGUAAGUAUUUAGUAA | 0.207 ± 0.039
UCCUGGAUGUCGAAGCAUAGUAUUUAGAUUA | 0.00757 ± 0.0041
UCCUGGAACAGCAAGCAUAGUAUUUUCAAA | 0.0642 ± 0.018
UCCUGGAUGUCGUUGCUUAGUAAUUAGUUA | 0.0131 ± 0.0058

Sequence | pre-steady-state target cleavage rate
UCCUGGAUCAGCUUCCAUAGUUUUUAGUUA | 0.0089 ± 0.0041
UCCUGGAUGUCGAUGCAUAGUAUUUAGAUUA | 0.0599 ± 0.016
UCCUGCUACAGCUUGCAUACAUUUUAGUUA | 0.0121 ± 0.0061
UCCUGGAUGUCCUAGCAUAGUAUUUUGUUA | 0.0105 ± 0.0061
UCCUGGAUGUCCUUGCAUAGUAUAUAGAUA | 0.0132 ± 0.0063
UCCUGGAUGAGCUACCAUAGUAUUUAGUAA | 0.1 ± 0.018
UCCUGGAUGUCCUUGCAUAGUAUUUUGUUA | 0.0499 ± 0.0089
UCCUCCUACAGCUUGCUAAGUAUUUAGAAA | 0.0796 ± 0.016
UCCUGCUACAGCUUGCAUACUAUUUAGUAA | 0.0862 ± 0.018
UCCUGGUACAGCUUGCAUCAGUAUUUAGUUA | 0.0101 ± 0.0042
UCCUGGUUGUGCUUGCAUAGUAUUUUCAAA | 0.00513 ± 0.005
UCCUGGAUCAGCUUGCAUAGUUAAUAGUAA | 0.0192 ± 0.0068
UCCUGGAACACCUUGCAUAGAAUUUAGUUA | 0.0907 ± 0.036
UCCUGGAACAGCUUGCAUUAGUAUUUAGUUA | 0.0128 ± 0.0055
UCCUGGAUGUCGAUGCAUAGUAUUUAGUGUA | 0.149 ± 0.045
UCCUGGUACAGCUAGCAUAGUAUUUACUUA | 0.0934 ± 0.023
UCCUCCUACAGCUUGCAUAGUAUUAUGAAA | 0.115 ± 0.029
UCCUGGAUGACCUUGCAUAGAAUUUAGUUA | 0.023 ± 0.012
UCCUGGAACAGCUUGCAUAGUAUUUUCUAA | 0.0162 ± 0.0068
